Results filed as inconclusive are left out. The source made the active and inactive calls.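 Rule for the calls, unless noted: active = normalized viability below 100% at a tested concentration; inactive = the rest.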
Experiments:
[1] = viability loss in pontine glioma line – cell-based, JHH-DIPG-1, MIPE4.0, CellTiter-Glo, qHTS, dose response (AID 1347062; cut-off not given, nearly all actives have AC50 up to about 27 µM;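 for AC50: cells exposed to compound for two days before readout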); conditions: JHH-DIPG-1 viability, CellTiter-Glo ATP luminescence
[2] = viability loss in pontine glioma line – cell-based, SU-DIPG-IV, MIPE4.0, CellTiter-Glo, qHTS, dose response (AID 1347063; cut-off not given, nearly all actives have AC50 up to about 30 µM;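 note: compound exposure lasted 48 hours before the viability readout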); conditions: CellTiter-Glo ATP luminescence
[3] = viability loss in pontine glioma line – cell-based, SU-DIPG-XIII, MIPE5.0, CellTiter-Glo, qHTS, dose response (AID 1347064; cut-off not given, nearly all actives have AC50 up to about 23 µM;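 note: cells exposed to compound for 48 hours before the viability read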); conditions: CellTiter-Glo ATP luminescence
[4] = growth inhibition of DIPG cells – cell-based, MIPE4.0 library, CellTiter-Glo luminescence, qHTS (AID 1347066; cut-off not given, nearly all actives have AC50 up to about 30 µM;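 note: cells exposed to compound for 48 hours before readout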); conditions: SU-DIPG-VI viability, CellTiter-Glo ATP luminescence
[5] = JHH-DIPG-1 glioma cell viability, MIPE5.0 library, CellTiter-Glo luminescence, qHTS (AID 1347067; cut-off not given, nearly all actives have AC50 up to about 26 µM;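 note: cells exposed to compound for 48 hours before readout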); conditions: JHH-DIPG-1 glioma viability, CellTiter-Glo ATP luminescence
[6] = growth inhibition of DIPG cells – cell-based, MIPE5.0 library, qHTS (AID 1347068; cut-off not given, nearly all actives have IC50 up to about 30 µM;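 for IC50: cells exposed to compound for 48 hours before viability readout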); conditions: SU-DIPG-XXV viability
[7] = viability loss with induced miR-34 in A549 – imaging, A549 dox-inducible miR-34, nuclei and caspase counts, primary screen (AID 1347080;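 active = compounds whose cell count with miR-34 switched on is under 0.7 times the count with it off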); conditions: A549 miR-34 inducible, Hoechst nuclei count, 48 h
[8] = MELAS cybrid and Rieske KO viability enhancers – cell-based, MELAS cybrids, Rieske KO mouse fibroblasts, CellTiter-Glo, primary screen (AID 1508586;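 active = mean z-score across replicates of 1.96 or higher in either the MELAS or the Rieske mutant cell line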;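 note: z relative to plate mean and SD of compound and empty wells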); conditions: low glucose
[9] = viability loss in pontine glioma line – cell-based, SU-DIPG-XIII, MIPE4.0, CellTiter-Glo, qHTS, dose response (AID 1347061; cut-off not given, nearly all actives have AC50 up to about 37 µM;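 note: cells exposed to compound for 48 hours before readout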); conditions: CellTiter-Glo ATP luminescence
[10] = viability loss in pontine glioma line – cell-based, SU-DIPG-XXV, MIPE5.0, CellTiter-Glo, qHTS, dose response (AID 1347065; cut-off not given, nearly all actives have AC50 up to about 26 µM;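 note: cells exposed to compound for 48 hours before ATP readout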); conditions: CellTiter-Glo ATP luminescence
[11] = compounds altering HSF1 focus formation in cells – imaging, Selleck Cancer Library (AID 1347162; in the data active = plate-normalised HSF1 focus index below about 0.46); conditions: human cells, HSF1 nuclear foci imaging, at 10 µM; SSMD: measured here: HSF1 foci SSMD mean; cell count: measured here: cell number; plate-normalised HSF1 focus index: stronger effect = lower value
[12] = drug combination growth inhibition, ovarian cancer – cell-based, oncology-focused library, rucaparib conditional, profiling panel (AID 1508598); conditions: patient-derived ovarian cancer cells, CellTiter-Glo viability, 144 h, stronger effect = lower value
[13] = stronger effect = lower value, cell number ratio, induced over uninduced
[14] = measured here: relative caspase fold change +Dox/-Dox
[15] = measured here: total cells with miR-34 induction, stronger effect = lower value
[16] = measured here: total cells without miR-34 induction
[17] = MELAS cybrid survival, CellTiter-Glo 48 h, stronger effect = higher value
[18] = Rieske KO mouse fibroblast survival, CellTiter-Glo 72 h

Structure (SMILES): CCCNC(=O)Nc1ccc(Oc2ncnc3cc(OC)c(OC)cc23)cc1Cl
- outcome [1]: inactive
- outcome [2]: inactive
- AC50 [3]: 20.9 µM (active)
- outcome [4]: inactive
- AC50 [5]: 26.3 µM (active)
- outcome [6]: inactive
- fold change [7, 13]: 0.924 (inactive)
- fold change [7, 14]: 0.73
- cell count [7, 15]: 7400
- cell count [7, 16]: 8010
- z-score [8, 17]: 0.782 (inactive)
- z-score [8, 18]: 0.0458

Structure (SMILES): CN[C@@H]1[C@@H](O)[C@@H](O[C@@H]2[C@@H](O)[C@H](O[C@H]3O[C@H](CN)[C@@H](O)[C@H](O)[C@H]3O)[C@@H](N)C[C@H]2NC(=O)[C@@H](O)CN)OC[C@]1(C)O
- outcome [1]: inactive
- outcome [2]: inactive
- outcome [4]: inactive

Structure (SMILES): CN(C1CCc2c(c3ccccc3n2CC(=O)O)C1)S(=O)(=O)c1ccc(F)cc1 (stereo unspecified)
- outcome [9]: inactive
- outcome [4]: inactive
- fold change [7, 13]: 1.07 (inactive)
- fold change [7, 14]: 0.901
- cell count [7, 15]: 6410
- cell count [7, 16]: 5990

Structure (SMILES): COc1ccc(C[C@@H](C)[C@@H](C)Cc2ccc(OC)c(OC)c2)cc1OC
- AC50 [1]: 1.18 µM (active)

Structure (SMILES): Fc1cc(-c2cccc3ncc(-c4cnn(C5CCNCC5)c4)nc23)cc(F)c1CN1CCOCC1
- AC50 [1]: 20.9 µM (active)
- AC50 [2]: 18.7 µM (active)
- AC50 [3]: 11.8 µM (active)
- AC50 [10]: 9.34 µM (active)
- AC50 [4]: 23.5 µM (active)
- AC50 [5]: 13.2 µM (active)
- IC50 [6]: 23.5 µM (active)
- fold change [7, 13]: 0.713 (inactive)
- fold change [7, 14]: 0.777
- cell count [7, 15]: 5860
- cell count [7, 16]: 8220
- SSMD [11]: -6.26
- cell count [11]: 6160
- plate-normalised HSF1 focus index [11]: 0.613 (inactive)
- z-score [8, 17]: -0.567 (inactive)
- z-score [8, 18]: -0.329
- viability ([12]; at 0.000305 µM, OCI-C5x cells, with rucaparib 10 µM, 100% = cells with rucaparib alone): 105% (inactive)
- viability ([12]; at 0.000305 µM, OCI-C5x cells, without rucaparib): 114% (inactive)
- viability ([12]; at 0.000305 µM, OCI-P5x cells, with rucaparib 20 µM, 100% = cells with rucaparib alone): 77.7% (active)
- viability ([12]; at 0.000305 µM, OCI-P5x cells, without rucaparib): 90.5% (active)
- viability ([12]; at 0.00122 µM, OCI-C5x cells, with rucaparib 10 µM, 100% = cells with rucaparib alone): 116% (inactive)
- viability ([12]; at 0.00122 µM, OCI-C5x cells, without rucaparib): 118% (inactive)
- viability ([12]; at 0.00122 µM, OCI-P5x cells, with rucaparib 20 µM, 100% = cells with rucaparib alone): 18.8% (active)
- viability ([12]; at 0.00122 µM, OCI-P5x cells, without rucaparib): 18.7% (active)
- viability ([12]; at 0.00488 µM, OCI-C5x cells, with rucaparib 10 µM, 100% = cells with rucaparib alone): 112% (inactive)
- viability ([12]; at 0.00488 µM, OCI-C5x cells, without rucaparib): 114% (inactive)
- viability ([12]; at 0.00488 µM, OCI-P5x cells, with rucaparib 20 µM, 100% = cells with rucaparib alone): 89.3% (active)
- viability ([12]; at 0.00488 µM, OCI-P5x cells, without rucaparib): 99.1% (active)
- viability ([12]; at 0.0195 µM, OCI-C5x cells, with rucaparib 10 µM, 100% = cells with rucaparib alone): 110% (inactive)
- viability ([12]; at 0.0195 µM, OCI-C5x cells, without rucaparib): 112% (inactive)
- viability ([12]; at 0.0195 µM, OCI-P5x cells, with rucaparib 20 µM, 100% = cells with rucaparib alone): 88.8% (active)
- viability ([12]; at 0.0195 µM, OCI-P5x cells, without rucaparib): 91.6% (active)
- viability ([12]; at 0.0781 µM, OCI-C5x cells, with rucaparib 10 µM, 100% = cells with rucaparib alone): 99.8% (active)
- viability ([12]; at 0.0781 µM, OCI-C5x cells, without rucaparib): 115% (inactive)
- viability ([12]; at 0.0781 µM, OCI-P5x cells, with rucaparib 20 µM, 100% = cells with rucaparib alone): 80.3% (active)
- viability ([12]; at 0.0781 µM, OCI-P5x cells, without rucaparib): 96% (active)
- viability ([12]; at 0.313 µM, OCI-C5x cells, with rucaparib 10 µM, 100% = cells with rucaparib alone): 114% (inactive)
- viability ([12]; at 0.313 µM, OCI-C5x cells, without rucaparib): 120% (inactive)
- viability ([12]; at 0.313 µM, OCI-P5x cells, with rucaparib 20 µM, 100% = cells with rucaparib alone): 80.6% (active)
- viability ([12]; at 0.313 µM, OCI-P5x cells, without rucaparib): 89.7% (active)
- viability ([12]; at 1.25 µM, OCI-C5x cells, with rucaparib 10 µM, 100% = cells with rucaparib alone): 124% (inactive)
- viability ([12]; at 1.25 µM, OCI-C5x cells, without rucaparib): 115% (inactive)
- viability ([12]; at 1.25 µM, OCI-P5x cells, with rucaparib 20 µM, 100% = cells with rucaparib alone): 68.6% (active)
- viability ([12]; at 1.25 µM, OCI-P5x cells, without rucaparib): 80.5% (active)
- viability ([12]; at 5 µM, OCI-C5x cells, with rucaparib 10 µM, 100% = cells with rucaparib alone): 29.6% (active)
- viability ([12]; at 5 µM, OCI-C5x cells, without rucaparib): 15.6% (active)
- viability ([12]; at 5 µM, OCI-P5x cells, with rucaparib 20 µM, 100% = cells with rucaparib alone): 17.1% (active)
- viability ([12]; at 5 µM, OCI-P5x cells, without rucaparib): 20.9% (active)

Structure (SMILES): NC(CO)(CO)CCc1ccc(Sc2cccc(OCc3ccccc3)c2)cc1Cl
- AC50 [1]: 11.8 µM (active)
- AC50 [2]: 11.8 µM (active)
- AC50 [3]: 8.33 µM (active)
- AC50 [10]: 9.34 µM (active)
- AC50 [4]: 18.7 µM (active)
- AC50 [5]: 9.34 µM (active)
